# Results from PubChem BioAssay.
# Where “and” joins values, the source holds several entries; their conditions need not be identical. Equal entries are not always repeated. A structure can be active in one record and inactive in another. Calls of active or inactive are those of the source.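 How the source made its calls, unless noted: active means thallium flux through the channel raised or lowered by more than 3 SD from vehicle-only wells, actives on both sides; inactive means the rest.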
# What was measured:
# [1] = tested on: Hepatitis C virus NS3 helicase; assay: blockers of NS3h binding to DNA – biochemical, fluorescence polarization, NIH Clinical Collection, primary screen (AID 743270; call rule not given here); conditions: NS3 helicase binding to Cy5-dT15 DNA, stronger effect = higher value, concentration not given here
# [2] = molecular target: Single-stranded DNA-binding protein (Escherichia coli (strain K12)) (UniProt P0AGE0); assay: SSB-ssDNA binding inhibitors – biochemical, fluorescence polarization, NIH Clinical Collection, counter-screen for HCV NS3 helicase inhibitor project (AID 743271; in the data active means inhibition above about 28%); conditions: E. coli SSB-DNA binding, stronger effect = higher value, concentration not given here
# [3] = compounds distorting NS3 helicase fluorescence signal – biochemical, NIH Clinical Collection, artefact control for HCV NS3 helicase inhibitor project (AID 743272; call rule not given here;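 further: HCV NS3 helicase with a Cy5 labelled single stranded DNA probe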); conditions: fluorescence interference counterscreen, HCV NS3 helicase assay; stronger effect = lower value
# [4] = Wnt pathway potentiators raising nuclear beta-catenin – imaging, WNT3A-conditioned medium, mouse C2C12, NPC library, primary screen (AID 1117326; in the data active means nuclear beta-catenin stimulation mostly above about 4.2%, no sharp cut-off; inactive means mostly below about 10%); conditions: stronger effect = higher value
# [5] = stimulators of insulin release from INS-1E, primary screen, cell-based, 5 mM glucose, NPC library (AID 1117329;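 active means compound raises insulin release from rat beta cells at 5 mM glucose, no numeric limit stated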); conditions: rat INS-1E insulin secretion, at 10 µM, stronger effect = higher value
# [6] = growth inhibition of GSK3B-pretreated HCT116 cells – cell-based, CellTiter-Glo, 0.2 to 20 µM (AID 1117336;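 active means compounds lowering colon cancer cell viability after pretreatment blocking the GSK3B kinase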); conditions: HCT116 viability after GSK3B inhibitor, at 20 µM, stronger effect = higher value
# [7] = inhibition of endothelial tube formation, primary screen, imaging, VEGF stimulated, CD31 staining, tube area, NPC library (AID 1117340;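 active means compound that reduces growth-factor-driven endothelial tube area in a mixed cell culture, no cutoff stated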); conditions: VEGF-stimulated ADSC/ECFC co-culture, at 10 µM, stronger effect = higher value
# [8] = GLP1 release stimulators, primary, NCI-H716, NPC library (AID 1117341;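 active means compound raises GLP1 secretion from the human gut endocrine cells, with no numeric limit stated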); conditions: NCI-H716 cells, at 10 µM, stronger effect = higher value
# [9] = HCT116 colon cancer cell growth inhibition, primary screen, CellTiter-Glo luminescence, NPC library (AID 1117342;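 active means compounds that lower survival of HCT116 colon cancer cells in the luminescence readout, no numeric limit stated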); conditions: at 20 µM (top of the series)
# [10] = reduced SW480 viability measured with CellTiter-Glo, NPC library, primary (AID 1117343;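 active means compounds that lower viability of the colon cancer cells in the luminescence readout, with no numeric limit stated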); conditions: CellTiter-Glo luminescence; at 20 µM (top of the series)
# [11] = NPC library primary testing for decreased DLD-1 cell viability via CellTiter-Glo (AID 1117346;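 active means compounds that lower survival of DLD-1 colon cancer cells in the luminescence readout, no cutoff given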); conditions: DLD-1 viability, CellTiter-Glo luminescence; at 20 µM (top of the series)
# [12] = molecular target: 6-phosphogluconate dehydrogenase, decarboxylating (Homo sapiens) (UniProt P52209); assay: inhibition of human phosphogluconate dehydrogenase – biochemical, recombinant enzyme, NADPH absorbance, primary screen (AID 1159550;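 active means at least 20% inhibition of 6-phosphogluconate dehydrogenase activity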); conditions: recombinant 6PGD, NADPH absorbance 341 nm; at 10 µM; stronger effect = higher value
# [13] = EMT-state selective cytotoxicity in co-culture – imaging, PC-3E GFP, TEM4-18 mCherry, primary screen (AID 1345086;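 active means compounds killing one labelled cell type while sparing the other, by normalised counts and ratio limits, not self-fluorescent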;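 on all read-outs here: cells exposed to compound for 72 h before imaging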;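 on red/green cell ratio (normalised): normalised mesenchymal count divided by normalised epithelial count so high means epithelial killing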); conditions: PC-3E GFP / TEM4-18 mCherry co-culture, imaging cell counts, at 1 µM; for red/green cell ratio (normalised): actives lie on both sides, counts scaled to control wells, 1 = unselective
# [14] = viability loss with induced miR-34 in A549 – imaging, A549 dox-inducible miR-34, nuclei and caspase counts, primary screen (AID 1347080;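 active means compounds whose cell count with miR-34 switched on is under 0.7 times the count with it off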); conditions: A549 miR-34 inducible, Hoechst nuclei count, 48 h
# [15] = MELAS cybrid and Rieske KO viability enhancers – cell-based, MELAS cybrids, Rieske KO mouse fibroblasts, CellTiter-Glo, primary screen (AID 1508586;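 active means mean z-score across replicates of 1.96 or higher in either the MELAS or the Rieske mutant cell line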;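 further: z relative to plate mean and SD of compound and empty wells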); conditions: low glucose
# [16] = molecular target: NAD(+) hydrolase SARM1 (Homo sapiens) (UniProt Q6SZW1); assay: blocking NAD cleavage by SARM1 SAM-TIR – cell lysate, NAD-Glo luminescence (AID 1508614;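 active means compound whose remaining NAD level is above about 45 nM, limit read from the data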); conditions: SAM-TIR HEK293T lysate NADase, at 1 µM, stronger effect = higher value
# [17] = molecular target: Mitogen-activated protein kinase 7 (Homo sapiens) (UniProt Q13164); assay: Gal4-ERK5 driven luciferase induction – cell-based, HTS, primary screen (AID 1508626;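 active means luciferase signal above three times the same-plate solvent-only control wells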;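 further: luciferase driven by Gal4-ERK5 fusion binding five Gal4 sites before minimal TATA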); conditions: HeLa Gal4-ERK5 transactivation, 18 h, at 5 µM, stronger effect = higher value
# F380Y = assay: BK channel mutant inhibitors and activators – cell-based, U2OS BacMam, thallium flux, beta subunits, selectivity assay, profiling panel (AID 1259406); conditions: U2OS BacMam BK variants, at 30 µM;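 further: initial slope of Thallos dye fluorescence rise after thallium is added; log ratio against the mean of 0.3% DMSO vehicle wells on the same plate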
# F380Y/beta2Delta = assay: as above; conditions: U2OS BacMam BK variants, at 30 µM
# [18] = molecular target: Calcium-activated potassium channel subunit alpha-1 (Homo sapiens) + Leucine-rich repeat-containing protein 26 (Homo sapiens) (UniProt Q12791+Q2I0M4); assay: as above; conditions: U2OS BacMam BK variants, F380Y/Slo1WT/gamma1, at 30 µM
# [19] = measured here: epithelial PC-3E GFP cell survival
# [20] = measured here: mesenchymal TEM4-18 mCherry cell survival
# [21] = stronger effect = lower value, cell number ratio, induced over uninduced
# [22] = measured here: relative caspase fold change +Dox/-Dox
# [23] = measured here: total cells with miR-34 induction, stronger effect = lower value
# [24] = measured here: total cells without miR-34 induction
# [25] = MELAS cybrid survival, CellTiter-Glo 48 h, stronger effect = higher value
# [26] = Rieske KO mouse fibroblast survival, CellTiter-Glo 72 h
# Sequence of NAD(+) hydrolase SARM1 (Homo sapiens) (Q6SZW1 whole entry, looked up, the tested form may be a part): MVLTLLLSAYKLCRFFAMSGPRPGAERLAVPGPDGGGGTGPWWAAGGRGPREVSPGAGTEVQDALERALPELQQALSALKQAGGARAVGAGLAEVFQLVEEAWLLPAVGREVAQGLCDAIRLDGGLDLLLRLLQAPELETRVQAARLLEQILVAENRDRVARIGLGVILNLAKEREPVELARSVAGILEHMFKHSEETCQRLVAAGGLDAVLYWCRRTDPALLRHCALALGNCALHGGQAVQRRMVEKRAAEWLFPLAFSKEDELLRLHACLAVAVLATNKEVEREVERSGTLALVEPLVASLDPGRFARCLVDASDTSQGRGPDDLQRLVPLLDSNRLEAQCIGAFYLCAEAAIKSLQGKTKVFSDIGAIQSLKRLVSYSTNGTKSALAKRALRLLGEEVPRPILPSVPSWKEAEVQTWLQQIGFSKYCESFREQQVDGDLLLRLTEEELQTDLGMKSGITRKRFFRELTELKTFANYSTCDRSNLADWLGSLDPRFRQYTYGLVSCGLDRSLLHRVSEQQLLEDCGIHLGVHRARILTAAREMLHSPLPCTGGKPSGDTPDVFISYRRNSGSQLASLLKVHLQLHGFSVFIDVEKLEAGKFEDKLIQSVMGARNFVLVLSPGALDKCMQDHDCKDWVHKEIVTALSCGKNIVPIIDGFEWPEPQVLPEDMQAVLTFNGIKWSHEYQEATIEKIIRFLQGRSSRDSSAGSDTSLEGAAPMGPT
# Sequence of Mitogen-activated protein kinase 7 (Homo sapiens) (Q13164 whole entry, looked up, the tested form may be a part): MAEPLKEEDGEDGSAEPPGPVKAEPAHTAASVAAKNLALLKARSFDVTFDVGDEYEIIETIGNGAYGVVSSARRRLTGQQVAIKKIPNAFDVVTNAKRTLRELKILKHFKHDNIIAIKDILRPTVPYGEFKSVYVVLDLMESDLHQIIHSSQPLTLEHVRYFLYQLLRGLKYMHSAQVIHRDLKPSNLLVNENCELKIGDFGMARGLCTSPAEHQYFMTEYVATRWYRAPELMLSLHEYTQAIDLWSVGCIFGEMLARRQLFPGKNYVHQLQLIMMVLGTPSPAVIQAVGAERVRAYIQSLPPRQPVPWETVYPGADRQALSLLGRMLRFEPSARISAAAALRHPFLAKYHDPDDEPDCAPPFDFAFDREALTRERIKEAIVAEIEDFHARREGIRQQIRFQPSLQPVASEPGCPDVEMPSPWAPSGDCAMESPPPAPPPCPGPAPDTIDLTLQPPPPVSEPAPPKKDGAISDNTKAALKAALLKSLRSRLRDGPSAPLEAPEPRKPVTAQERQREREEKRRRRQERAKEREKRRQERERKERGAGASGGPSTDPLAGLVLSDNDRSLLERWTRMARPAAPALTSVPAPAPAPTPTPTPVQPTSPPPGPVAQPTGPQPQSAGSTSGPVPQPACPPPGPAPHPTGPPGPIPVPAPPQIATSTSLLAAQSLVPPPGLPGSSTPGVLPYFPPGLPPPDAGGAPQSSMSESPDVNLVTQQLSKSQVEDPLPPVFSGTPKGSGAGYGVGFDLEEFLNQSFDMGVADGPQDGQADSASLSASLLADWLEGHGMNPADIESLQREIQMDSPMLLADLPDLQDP
# Sequence of Calcium-activated potassium channel subunit alpha-1 (Homo sapiens) + Leucine-rich repeat-containing protein 26 (Homo sapiens) (Q2I0M4 whole entry, looked up, one chain of several): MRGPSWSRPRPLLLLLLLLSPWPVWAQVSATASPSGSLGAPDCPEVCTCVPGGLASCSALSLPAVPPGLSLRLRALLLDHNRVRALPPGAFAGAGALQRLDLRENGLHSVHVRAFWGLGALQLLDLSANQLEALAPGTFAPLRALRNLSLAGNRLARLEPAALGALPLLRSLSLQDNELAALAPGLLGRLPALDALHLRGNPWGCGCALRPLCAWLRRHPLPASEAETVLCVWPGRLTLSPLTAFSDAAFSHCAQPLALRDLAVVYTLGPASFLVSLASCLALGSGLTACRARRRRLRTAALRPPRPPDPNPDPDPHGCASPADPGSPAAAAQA
# Sequence of 6-phosphogluconate dehydrogenase, decarboxylating (Homo sapiens) (P52209 whole entry, looked up): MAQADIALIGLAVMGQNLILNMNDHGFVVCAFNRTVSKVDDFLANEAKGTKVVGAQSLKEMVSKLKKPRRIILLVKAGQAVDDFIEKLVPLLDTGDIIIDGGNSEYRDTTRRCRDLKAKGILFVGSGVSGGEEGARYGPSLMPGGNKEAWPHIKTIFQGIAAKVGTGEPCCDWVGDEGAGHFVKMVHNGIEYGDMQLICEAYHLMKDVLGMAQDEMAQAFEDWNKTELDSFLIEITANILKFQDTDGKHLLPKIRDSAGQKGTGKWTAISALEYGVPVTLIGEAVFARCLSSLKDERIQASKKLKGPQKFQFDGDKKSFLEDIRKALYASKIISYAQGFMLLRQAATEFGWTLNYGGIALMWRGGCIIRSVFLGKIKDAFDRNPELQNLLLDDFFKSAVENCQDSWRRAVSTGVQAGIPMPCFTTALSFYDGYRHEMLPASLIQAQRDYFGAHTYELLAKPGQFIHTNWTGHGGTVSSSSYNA
structure (smiles),measurement,setting,value
NCC(=O)CCC(=O)O,inhibition,[1],-2.27% (inactive)
same,inhibition,[2],-0.48% (inactive)
same,fluorescence ratio,[3],1.02 (inactive)
same,nuclear beta-catenin stimulation,[4]; at 10 µM,0.4% (inactive)
same,nuclear beta-catenin stimulation,"[4]; stimulation, at 2 µM",-0.9%
same,insulin secretion stimulation,[5],1.9% (inactive)
same,viability decrease,[6],26.6% (inactive)
same,tube area decrease,[7],-10.4% (inactive)
same,GLP1 secretion stimulation,[8],-1.4% (inactive)
same,inhibition of viability,[9],18.9% (inactive)
same,viability decrease (inhibition),[10],19.8% (inactive)
same,viability decrease (inhibition),[11],1% (inactive)
same,inhibition,[12],-28.8% (inactive)
same,red/green cell ratio (normalised),[13],1.08 (inactive)
same,normalised cell number,[13]; [19],1.3
same,normalised cell number,[13]; [20],1.4
same,fold change,[14]; [21],0.951 (inactive) and 0.95 (inactive) and 0.866 (inactive)
same,fold change,[14]; [22],1.44 and 0.654 and 2.02
same,cell count,[14]; [23],9310 and 7910 and 11200
same,cell count,[14]; [24],9780 and 8320 and 12900
same,z-score,[15]; [25],-0.348 (inactive)
same,z-score,[15]; [26],0.0439
same,remaining NAD,[16],10 nM (inactive)
same,luciferase signal,[17],84 AU (inactive)
same,log fold change Tl+ flux,F380Y,-0.035 (inactive)
same,log fold change Tl+ flux,F380Y/beta2Delta,-0.0239 (inactive)
same,log fold change Tl+ flux,[18],0.011 (inactive)
CCCCNC(=O)NS(=O)(=O)c1ccc(C)cc1,inhibition,[1],-5.91% (inactive)
same,inhibition,[2],1.05% (inactive)
same,fluorescence ratio,[3],0.91 (inactive)
same,nuclear beta-catenin stimulation,[4]; at 10 µM,0.2% (inactive)
same,nuclear beta-catenin stimulation,"[4]; stimulation, at 2 µM",3.2%
same,insulin secretion stimulation,[5],3.85% (inactive)
same,viability decrease,[6],-5.6% (inactive)
same,tube area decrease,[7],5.7% (inactive)
same,GLP1 secretion stimulation,[8],6.7% (inactive)
same,inhibition of viability,[9],-6.5% (inactive)
same,viability decrease (inhibition),[10],-6% (inactive)
same,viability decrease (inhibition),[11],-5.4% (inactive)
same,inhibition,[12],-14.4% (inactive)
same,red/green cell ratio (normalised),[13],1.12 (inactive)
same,normalised cell number,[13]; [19],1.03
same,normalised cell number,[13]; [20],1.15
same,z-score,[15]; [25],-0.283 (inactive) and 0.394 (inactive) and 0.614 (inactive)
same,z-score,[15]; [26],-0.151 and -0.133 and 0.0575
same,remaining NAD,[16],10 nM (inactive)
same,luciferase signal,[17],36 AU (inactive)
same,log fold change Tl+ flux,F380Y,-0.00894 (inactive)
same,log fold change Tl+ flux,F380Y/beta2Delta,0.0378 (inactive)
same,log fold change Tl+ flux,[18],-0.0258 (inactive)
O=C1NC(=O)C(c2ccccc2)(c2ccccc2)N1,inhibition,[1],-2.27% (inactive)
same,inhibition,[2],-2% (inactive)
same,fluorescence ratio,[3],1 (inactive)
same,nuclear beta-catenin stimulation,[4]; at 10 µM,0.1% (inactive)
same,nuclear beta-catenin stimulation,"[4]; stimulation, at 2 µM",0.8%
same,insulin secretion stimulation,[5],-0.3% (inactive)
same,viability decrease,[6],7% (inactive)
same,tube area decrease,[7],-8.6% (inactive)
same,GLP1 secretion stimulation,[8],3.3% (inactive)
same,inhibition of viability,[9],0.15% (inactive)
same,viability decrease (inhibition),[10],45.8% (inactive)
same,viability decrease (inhibition),[11],-0.3% (inactive)
same,inhibition,[12],6.59% (inactive)
same,red/green cell ratio (normalised),[13],0.93 (inactive)
same,normalised cell number,[13]; [19],1.07
same,normalised cell number,[13]; [20],0.99
same,z-score,[15]; [25],2.18 (active) and -0.393 (inactive)
same,z-score,[15]; [26],-1.75 and 0.128
same,remaining NAD,[16],10 nM (inactive)
same,luciferase signal,[17],68 AU (inactive)
same,log fold change Tl+ flux,F380Y,0.0665 (inactive)
same,log fold change Tl+ flux,F380Y/beta2Delta,-0.01 (inactive)
same,log fold change Tl+ flux,[18],-0.0118 (inactive)
Cc1onc(-c2c(Cl)cccc2Cl)c1C(=O)N[C@@H]1C(=O)N2[C@@H]1SC(C)(C)[C@@H]2C(=O)O,inhibition,[1],-2.27% (inactive)
same,inhibition,[2],-0.48% (inactive)
same,fluorescence ratio,[3],1.03 (inactive)
same,nuclear beta-catenin stimulation,[4]; at 10 µM,1.5% (inactive)
same,nuclear beta-catenin stimulation,"[4]; stimulation, at 2 µM",1.3%
same,insulin secretion stimulation,[5],1.5% (inactive)
same,viability decrease,[6],-15.4% (inactive)
same,tube area decrease,[7],1.6% (inactive)
same,GLP1 secretion stimulation,[8],0% (inactive)
same,inhibition of viability,[9],-4.23% (inactive)
same,viability decrease (inhibition),[10],18.3% (inactive)
same,viability decrease (inhibition),[11],-11.8% (inactive)
same,inhibition,[12],-8.13% (inactive)
same,red/green cell ratio (normalised),[13],1.32 (inactive)
same,normalised cell number,[13]; [19],1.26
same,normalised cell number,[13]; [20],1.67
same,fold change,[14]; [21],0.978 (inactive) and 0.899 (inactive) and 0.89 (inactive)
same,fold change,[14]; [22],0.333 and 1.39 and 0.886
same,cell count,[14]; [23],10400 and 7750 and 11800
same,cell count,[14]; [24],10700 and 8620 and 13200
same,z-score,[15]; [25],0.18 (inactive)
same,z-score,[15]; [26],0.0231
same,remaining NAD,[16],10 nM (inactive)
same,luciferase signal,[17],36 AU (inactive)
same,log fold change Tl+ flux,F380Y,0.01 (inactive)
same,log fold change Tl+ flux,F380Y/beta2Delta,-0.00879 (inactive)
same,log fold change Tl+ flux,[18],0.0705 (inactive)
C[C@H](CS)C(=O)N1CCC[C@H]1C(=O)O,nuclear beta-catenin stimulation,[4]; at 10 µM,0.8% (inactive)
same,nuclear beta-catenin stimulation,"[4]; stimulation, at 2 µM",0.9%
same,insulin secretion stimulation,[5],-2.3% (inactive)
same,viability decrease,[6],-11.6% (inactive)
same,tube area decrease,[7],12.5% (inactive)
same,GLP1 secretion stimulation,[8],2.3% (inactive)
same,inhibition of viability,[9],-2.6% (inactive)
same,viability decrease (inhibition),[10],27.6% (inactive)
same,viability decrease (inhibition),[11],-2.15% (inactive)
same,inhibition,[12],-3.72% (inactive)
same,red/green cell ratio (normalised),[13],1.1 (inactive)
same,normalised cell number,[13]; [19],1.01
same,normalised cell number,[13]; [20],1.1
same,z-score,[15]; [25],-0.272 (inactive) and -0.072 (inactive)
same,z-score,[15]; [26],-0.06 and -1.18
same,remaining NAD,[16],10 nM (inactive)
same,luciferase signal,[17],52 AU (inactive)
same,log fold change Tl+ flux,F380Y,-0.0244 (inactive)
same,log fold change Tl+ flux,F380Y/beta2Delta,0.00669 (inactive)
same,log fold change Tl+ flux,[18],0.0254 (inactive)
C=C(CC)C(=O)c1ccc(OCC(=O)O)c(Cl)c1Cl,inhibition,[1],-4.09% (inactive)
same,inhibition,[2],2.57% (inactive)
same,fluorescence ratio,[3],0.9 (inactive)
same,nuclear beta-catenin stimulation,[4]; at 10 µM,3% (inactive)
same,nuclear beta-catenin stimulation,"[4]; stimulation, at 2 µM",1.4%
same,insulin secretion stimulation,[5],-2.5% (inactive)
same,viability decrease,[6],24.9% (inactive)
same,tube area decrease,[7],52.6% (active)
same,GLP1 secretion stimulation,[8],3.1% (inactive)
same,inhibition of viability,[9],-25.8% (inactive)
same,viability decrease (inhibition),[10],122% (active)
same,viability decrease (inhibition),[11],14.8% (inactive)
same,inhibition,[12],9.98% (inactive)
same,red/green cell ratio (normalised),[13],0.98 (inactive)
same,normalised cell number,[13]; [19],0.92
same,normalised cell number,[13]; [20],0.9
same,cell count,[14]; [24],10500 and 9830 and 12200
same,z-score,[15]; [25],0.232 (inactive) and -0.08 (inactive)
same,z-score,[15]; [26],-0.298 and 0.189
same,remaining NAD,[16],10 nM (inactive)
same,luciferase signal,[17],64 AU (inactive)
same,log fold change Tl+ flux,F380Y,-0.0103 (inactive)
same,log fold change Tl+ flux,F380Y/beta2Delta,-0.0325 (inactive)
same,log fold change Tl+ flux,[18],0.0507 (inactive)
